Laboratory results published in the supplement of paper PMC10849652.
Of roughly 7,900 targets only a part is listed; those with a hit were picked by preference. About 0.6% of all pairs of compound and target were hits.

Legend:
Test in all cases: log2 fold change, soluble protein after heating vs DMSO (PISA); higher = thermal stabilisation; K562 cells, 10 uM, 30 min; active = over 0.2 and 3.5 SD of the protein, either way, in both replicates (recomputed)
erlotinib = compound: C#Cc1cccc(Nc2ncnc3cc(OCCOC)c(OCCOC)cc23)c1 [erlotinib]
Outline: (§1)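 K562 cells at 2×10^6 cells/mL were given 10 μM compound for 30 min. Aliquots then went through 3 min of heating across 48°C-58°C, were pooled, and were extracted in PBS with 0.5% NP-40 at 4°C, and the supernatant after 21,000xg for 90 min was quantified by TMTpro 16plex LC-MS/MS with channel sums equalised. Thermal stability relative to control samples, from duplicates, is given as log2 fold change.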

[1] = compound: C/C(=N\NC(=O)C1=CC(=CC=C1)S(=O)(=O)N2CCOCC2)/C3=C(C=CC(=C3)Cl)O
Outline: as §1

[2] = compound: C1=CC(=C(C=C1Cl)C2=NC3=NC=CN=C3C(=N2)NC4=CC=NC=C4)F
Outline: as §1

[3] = compound: C1=CC(=CC=C1C2=NC3=C(N2)C=C(C=C3)C(=O)N)OC4=CC=C(C=C4)Cl
Outline: as §1

[4] = compound: C1=CC2=C(C=CC(=C2)/C=C\3/C(=O)NC(=NCC4=CC=CS4)S3)N=C1
Outline: as §1

[5] = compound: C1=CC2=NC=CN=C2C=C1/C=C/3\C(=O)NC(=O)S3
Outline: as §1

[6] = compound: C1=CC=C(C=C1)C2=NC(=C(N2)C3=CC=NC=C3)C4=CC(=C(C=C4)Cl)O
Outline: as §1

[7] = compound: C1=CC=C2C(=C1)C3=NNC4=CC=CC(=C43)C2=O
Outline: as §1

[8] = compound: C1CCN(C1)C(=O)NC2=CC=CC(=C2)NC3=NC=C(C(=N3)NCCC4=CN=CN4)Br
Outline: as §1

[9] = compound: C1CN(CCC1(CC2=CC=C(C=C2)Cl)N)C3=NC=NC4=C3C=CN4
Outline: as §1

IRAK-1-4 Inhibitor I = compound: C1COCCN1CCN2C3=CC=CC=C3N=C2NC(=O)C4=CC(=CC=C4)[N+](=O)[O-] [IRAK-1-4 Inhibitor I]
Outline: as §1

ibrutinib = compound: C=CC(=O)N1CCC[C@@H](n2nc(-c3ccc(Oc4ccccc4)cc3)c3c(N)ncnc32)C1 [ibrutinib]
Outline: as §1

[10] = compound: CC(=O)c1cnc2ccc(-c3cc(Cl)c(O)c(Cl)c3)nc2c1N[C@H]1CC[C@H](CN(C)C)CC1
Outline: as §1

ralimetinib = compound: CC(C)(C)Cn1c(N)nc2ccc(-c3[nH]c(C(C)(C)C)nc3-c3ccc(F)cc3)nc21 [ralimetinib]
Outline: as §1

[11] = compound: CC(C)(O)CC(=O)NCCn1ccc2ncnc(Nc3ccc(Oc4cccc(C(F)(F)F)c4)c(Cl)c3)c21
Outline: as §1

[12] = compound: CC(C)C1=C2N=C(C=C(N2N=C1)NCC3=CC=CC=C3)NCCCCCCN
Outline: as §1

[13] = compound: CC(C)C[C@@H](C=O)NC(=O)[C@H](CC(C)C)NC(=O)[C@H](CC(C)C)NC(=O)OCc1ccccc1
Outline: as §1

pinometostat = compound: CC(C)N(C[C@H]1O[C@@H](n2cnc3c(N)ncnc32)[C@H](O)[C@@H]1O)[C@H]1C[C@@H](CCc2nc3cc(C(C)(C)C)ccc3[nH]2)C1 [pinometostat]
Outline: as §1

[14] = compound: CC1=C(C(CC(=O)N1)C2=CC=C(C=C2)C(F)(F)F)C(=O)NC3=C(C=C4C(=C3)C=NN4)F
Outline: as §1

[15] = compound: CC1=C(C2=C(C=C1)C(=O)C3=CC=CC=C3N2CCCN)C
Outline: as §1

Measured: log2 fold change

SCCPDH (UniProt Q8NBX0)
inactive: erlotinib -0.047 | [1] -0.021 | [2] 0.079 | [3] -0.065 | [4] 0.019 | [5] 0.051 | [6] 0.037 | [7] 0.03 | [8] 0.011 | [9] 0.064 | IRAK-1-4 Inhibitor I -0.005 | ibrutinib 0.061 | [10] 0.031 | ralimetinib 0.059 | [11] 0.156 | [12] 0.038 | [13] -0.032 | pinometostat -0.073 | [14] -0.031 | [15] 0.023

RFC3 (UniProt P40938)
Chain of UniProt P40938 (P40938 whole entry, looked up): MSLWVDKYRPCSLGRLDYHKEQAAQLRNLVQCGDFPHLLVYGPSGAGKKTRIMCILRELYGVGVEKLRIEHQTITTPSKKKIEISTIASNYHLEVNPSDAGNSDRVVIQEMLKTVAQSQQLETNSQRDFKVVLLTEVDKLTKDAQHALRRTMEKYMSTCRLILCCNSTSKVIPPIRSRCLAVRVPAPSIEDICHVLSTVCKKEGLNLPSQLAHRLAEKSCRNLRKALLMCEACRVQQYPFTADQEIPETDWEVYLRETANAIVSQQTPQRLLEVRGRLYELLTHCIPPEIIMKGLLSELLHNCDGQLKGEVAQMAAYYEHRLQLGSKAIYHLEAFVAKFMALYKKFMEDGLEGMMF
inactive: erlotinib -0.04 | [1] 0.108 | [2] 0.033 | [3] 0.005 | [4] 0.066 | [5] 0.007 | [6] 0.046 | [7] 0.046 | [8] -0.06 | [9] 0.054 | IRAK-1-4 Inhibitor I 0.003 | ibrutinib 0.025 | [10] -0.101 | ralimetinib 0.021 | [11] -0.087 | [12] -0.012 | [13] -0.047 | pinometostat -0.057 | [14] 0 | [15] 0.09

RPS15 (UniProt P62841)
active: [15] -0.574
inactive: erlotinib -0.173 | [1] -0.259 | [2] -0.208 | [3] 0.016 | [4] 0.028 | [5] -0.092 | [6] 0.036 | [7] -0.131 | [8] 0.188 | [9] -0.138 | IRAK-1-4 Inhibitor I -0.114 | ibrutinib 0.11 | [10] -0.042 | ralimetinib 0.076 | [11] 0.103 | [12] -0.043 | [13] 0.11 | pinometostat 0.088 | [14] 0.071

RAB9A (UniProt P51151)
Chain of UniProt P51151 (P51151 whole entry, looked up): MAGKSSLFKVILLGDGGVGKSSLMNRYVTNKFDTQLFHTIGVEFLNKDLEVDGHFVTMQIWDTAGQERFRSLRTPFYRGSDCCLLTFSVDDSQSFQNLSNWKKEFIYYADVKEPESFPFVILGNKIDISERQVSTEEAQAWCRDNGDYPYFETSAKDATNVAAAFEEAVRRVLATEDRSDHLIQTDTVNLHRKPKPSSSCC
inactive: erlotinib 0.037 | [1] 0.05 | [2] 0.017 | [3] 0.016 | [4] 0.046 | [5] -0.022 | [6] -0.005 | [7] -0.01 | [8] 0.017 | [9] 0.056 | IRAK-1-4 Inhibitor I 0.018 | ibrutinib 0.018 | [10] -0.001 | ralimetinib -0.001 | [11] -0.014 | [12] -0.126 | [13] -0.008 | pinometostat -0.027 | [14] -0.021 | [15] 0.06

RRP12 (UniProt Q5JTH9)
Chain of UniProt Q5JTH9 (Q5JTH9 whole entry, looked up): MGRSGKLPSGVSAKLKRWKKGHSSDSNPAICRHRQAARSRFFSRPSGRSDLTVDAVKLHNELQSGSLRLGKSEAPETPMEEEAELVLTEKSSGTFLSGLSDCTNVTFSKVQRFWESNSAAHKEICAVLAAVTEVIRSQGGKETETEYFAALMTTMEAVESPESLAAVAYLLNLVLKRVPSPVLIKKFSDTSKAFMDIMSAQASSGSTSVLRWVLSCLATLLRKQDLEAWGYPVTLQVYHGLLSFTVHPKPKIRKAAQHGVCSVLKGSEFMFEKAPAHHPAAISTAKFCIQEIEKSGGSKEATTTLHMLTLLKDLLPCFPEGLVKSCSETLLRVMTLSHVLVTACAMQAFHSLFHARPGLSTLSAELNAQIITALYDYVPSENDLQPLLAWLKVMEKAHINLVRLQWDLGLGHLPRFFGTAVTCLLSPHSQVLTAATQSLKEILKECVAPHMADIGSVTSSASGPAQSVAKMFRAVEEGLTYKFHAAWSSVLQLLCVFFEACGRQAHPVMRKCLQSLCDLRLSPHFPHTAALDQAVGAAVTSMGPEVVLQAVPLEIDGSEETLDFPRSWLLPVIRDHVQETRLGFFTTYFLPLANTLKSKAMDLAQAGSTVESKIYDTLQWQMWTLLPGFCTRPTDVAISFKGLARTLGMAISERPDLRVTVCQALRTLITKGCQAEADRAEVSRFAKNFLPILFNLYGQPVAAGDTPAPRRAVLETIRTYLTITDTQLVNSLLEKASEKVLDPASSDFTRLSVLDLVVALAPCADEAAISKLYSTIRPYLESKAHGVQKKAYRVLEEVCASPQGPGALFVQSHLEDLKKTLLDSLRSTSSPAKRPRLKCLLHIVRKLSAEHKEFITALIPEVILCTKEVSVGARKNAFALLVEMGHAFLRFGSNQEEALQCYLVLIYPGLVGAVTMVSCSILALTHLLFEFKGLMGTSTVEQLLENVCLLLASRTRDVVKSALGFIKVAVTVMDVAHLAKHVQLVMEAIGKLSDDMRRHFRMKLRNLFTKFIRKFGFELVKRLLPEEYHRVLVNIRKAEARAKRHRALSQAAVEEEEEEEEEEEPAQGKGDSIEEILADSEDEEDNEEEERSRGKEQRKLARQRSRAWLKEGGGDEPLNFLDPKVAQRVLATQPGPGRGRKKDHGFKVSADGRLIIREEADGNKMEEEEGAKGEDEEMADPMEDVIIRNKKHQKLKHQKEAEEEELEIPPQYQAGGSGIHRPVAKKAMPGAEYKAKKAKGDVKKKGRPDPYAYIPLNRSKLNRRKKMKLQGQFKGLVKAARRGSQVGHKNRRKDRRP
inactive: erlotinib 0.074 | [1] -0.3 | [2] -0.172 | [3] 0.028 | [4] -0.04 | [5] 0.038 | [6] 0.166 | [7] 0.205 | [8] 0.079 | [9] 0.054 | IRAK-1-4 Inhibitor I -0.018 | ibrutinib -0.1 | [10] 0.201 | ralimetinib 0.331 | [11] 0.006 | [12] 0.272 | [13] 0.243 | pinometostat 0.315 | [14] -0.051 | [15] -0.107

SLC19A1 (UniProt P41440)
Chain of UniProt P41440 (P41440 whole entry, looked up): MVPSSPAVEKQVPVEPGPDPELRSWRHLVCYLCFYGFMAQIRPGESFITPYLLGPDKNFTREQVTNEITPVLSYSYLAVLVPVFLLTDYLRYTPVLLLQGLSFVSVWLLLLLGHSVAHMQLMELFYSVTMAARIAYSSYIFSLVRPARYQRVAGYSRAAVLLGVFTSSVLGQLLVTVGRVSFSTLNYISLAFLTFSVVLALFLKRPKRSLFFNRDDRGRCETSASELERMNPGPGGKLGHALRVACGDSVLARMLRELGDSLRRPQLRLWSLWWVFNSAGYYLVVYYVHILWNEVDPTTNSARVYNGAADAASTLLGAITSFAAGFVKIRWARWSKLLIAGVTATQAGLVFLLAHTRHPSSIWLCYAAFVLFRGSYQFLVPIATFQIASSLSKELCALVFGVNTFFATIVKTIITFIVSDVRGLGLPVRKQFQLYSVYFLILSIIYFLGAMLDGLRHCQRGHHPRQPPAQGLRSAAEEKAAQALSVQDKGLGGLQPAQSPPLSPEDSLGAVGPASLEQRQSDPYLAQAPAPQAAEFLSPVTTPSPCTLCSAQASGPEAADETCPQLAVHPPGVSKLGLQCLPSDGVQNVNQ
inactive: erlotinib -0.023 | [1] 0.029 | [2] 0.159 | [3] 0.022 | [4] -0.006 | [5] 0.103 | [6] 0.118 | [7] -0.008 | [8] -0.009 | [9] 0.08 | IRAK-1-4 Inhibitor I 0.017 | ibrutinib -0.025 | [10] -0.034 | ralimetinib 0.005 | [11] -0.061 | [12] 0.104 | [13] 0.045 | pinometostat 0.052 | [14] -0.045 | [15] 0.073

RDH13 (UniProt Q8NBN7)
inactive: erlotinib 0.019 | [1] -0.004 | [2] 0.082 | [3] 0.01 | [4] 0.127 | [5] -0.024 | [6] 0.005 | [7] 0.007 | [8] 0.05 | [9] 0.007 | IRAK-1-4 Inhibitor I 0.012 | ibrutinib 0.03 | [10] -0.054 | ralimetinib -0.031 | [11] -0.061 | [12] -0.184 | [13] -0.029 | pinometostat -0.057 | [14] -0.051 | [15] 0.111

RAC1 (UniProt P63000)
inactive: erlotinib -0.066 | [1] -0.062 | [2] -0.003 | [3] 0.053 | [4] -0.194 | [5] 0.015 | [6] 0.048 | [7] -0.05 | [8] 0.017 | [9] 0.005 | IRAK-1-4 Inhibitor I -0.053 | ibrutinib 0.036 | [10] 0.038 | ralimetinib -0.01 | [11] 0.27 | [12] 0.051 | [13] -0.026 | pinometostat -0.127 | [14] -0.093 | [15] -0.002

RTN4IP1 (UniProt Q8WWV3)
Chain of UniProt Q8WWV3 (Q8WWV3 whole entry, looked up): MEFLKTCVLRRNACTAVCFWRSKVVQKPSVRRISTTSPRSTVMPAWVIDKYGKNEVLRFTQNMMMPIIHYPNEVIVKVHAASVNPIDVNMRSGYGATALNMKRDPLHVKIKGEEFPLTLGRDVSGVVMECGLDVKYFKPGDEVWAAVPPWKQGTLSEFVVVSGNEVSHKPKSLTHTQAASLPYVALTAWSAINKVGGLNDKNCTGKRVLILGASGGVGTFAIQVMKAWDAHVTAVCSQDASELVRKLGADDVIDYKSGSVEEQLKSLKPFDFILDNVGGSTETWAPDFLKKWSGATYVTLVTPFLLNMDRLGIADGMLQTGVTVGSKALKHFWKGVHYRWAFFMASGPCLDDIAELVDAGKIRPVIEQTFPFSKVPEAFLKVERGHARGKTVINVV
inactive: erlotinib 0.016 | [1] 0 | [2] 0.041 | [3] 0.066 | [4] 0.048 | [5] -0.08 | [6] 0.014 | [7] 0.027 | [8] -0.064 | [9] 0.074 | IRAK-1-4 Inhibitor I -0.036 | ibrutinib 0.214 | [10] -0.326 | ralimetinib 0.034 | [11] -0.046 | [12] 0.063 | [13] -0.009 | pinometostat 0.02 | [14] -0.039 | [15] 0.14

SGPL1 (UniProt O95470)
Chain of UniProt O95470 (O95470 whole entry, looked up): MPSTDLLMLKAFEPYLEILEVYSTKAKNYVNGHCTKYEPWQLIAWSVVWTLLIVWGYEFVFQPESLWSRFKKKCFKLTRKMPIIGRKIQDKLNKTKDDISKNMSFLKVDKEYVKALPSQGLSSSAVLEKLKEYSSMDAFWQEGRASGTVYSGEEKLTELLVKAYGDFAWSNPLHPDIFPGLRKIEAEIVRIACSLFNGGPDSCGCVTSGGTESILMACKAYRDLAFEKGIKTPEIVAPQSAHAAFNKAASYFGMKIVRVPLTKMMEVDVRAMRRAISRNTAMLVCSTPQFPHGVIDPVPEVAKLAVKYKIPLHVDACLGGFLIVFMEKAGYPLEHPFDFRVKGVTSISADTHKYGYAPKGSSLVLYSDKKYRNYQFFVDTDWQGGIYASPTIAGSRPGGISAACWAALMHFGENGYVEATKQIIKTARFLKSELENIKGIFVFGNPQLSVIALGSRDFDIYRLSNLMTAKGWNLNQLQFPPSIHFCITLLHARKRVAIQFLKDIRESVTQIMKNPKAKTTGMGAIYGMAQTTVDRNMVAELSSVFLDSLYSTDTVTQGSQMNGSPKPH
inactive: erlotinib -0.038 | [1] -0.019 | [2] -0.088 | [3] -0.047 | [4] 0.05 | [5] -0.029 | [6] 0.01 | [7] -0.001 | [8] -0.035 | [9] -0.145 | IRAK-1-4 Inhibitor I -0.05 | ibrutinib -0.018 | [10] -0.045 | ralimetinib 0.159 | [11] 0.017 | [12] 0.06 | [13] 0.002 | pinometostat 0.1 | [14] -0.025 | [15] 0.146

RPL31 (UniProt P62899)
active: [15] -0.625
inactive: erlotinib -0.145 | [1] -0.174 | [2] -0.444 | [3] 0.055 | [4] -0.052 | [5] -0.02 | [6] -0.047 | [7] -0.011 | [8] 0.087 | [9] -0.215 | IRAK-1-4 Inhibitor I -0.168 | ibrutinib -0.021 | [10] 0.138 | ralimetinib 0.1 | [11] 0.052 | [12] -0.013 | [13] 0.14 | pinometostat 0.273 | [14] -0.006

SEH1L isoform 1 (UniProt Q96EE3)
Chain of UniProt Q96EE3 (Q96EE3 whole entry, looked up): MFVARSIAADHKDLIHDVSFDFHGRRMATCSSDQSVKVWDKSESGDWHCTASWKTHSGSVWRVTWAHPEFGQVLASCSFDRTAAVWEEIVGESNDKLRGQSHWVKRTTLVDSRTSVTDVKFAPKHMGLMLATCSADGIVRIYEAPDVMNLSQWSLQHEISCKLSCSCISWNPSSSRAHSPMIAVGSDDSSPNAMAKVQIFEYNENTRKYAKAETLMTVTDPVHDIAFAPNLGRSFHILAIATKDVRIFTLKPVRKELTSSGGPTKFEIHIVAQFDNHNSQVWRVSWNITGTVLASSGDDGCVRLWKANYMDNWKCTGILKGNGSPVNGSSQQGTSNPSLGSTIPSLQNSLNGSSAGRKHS
inactive: erlotinib 0.018 | [1] 0.073 | [2] 0.012 | [3] 0.043 | [4] 0.049 | [5] 0.064 | [6] 0 | [7] -0.06 | [8] -0.02 | [9] 0.035 | IRAK-1-4 Inhibitor I 0.028 | ibrutinib -0.021 | [10] -0.056 | ralimetinib -0.014 | [11] 0.03 | [12] -0.019 | [13] -0.026 | pinometostat 0.011 | [14] 0.039 | [15] 0

SAFB2 (UniProt Q14151)
Chain of UniProt Q14151 (Q14151 whole entry, looked up): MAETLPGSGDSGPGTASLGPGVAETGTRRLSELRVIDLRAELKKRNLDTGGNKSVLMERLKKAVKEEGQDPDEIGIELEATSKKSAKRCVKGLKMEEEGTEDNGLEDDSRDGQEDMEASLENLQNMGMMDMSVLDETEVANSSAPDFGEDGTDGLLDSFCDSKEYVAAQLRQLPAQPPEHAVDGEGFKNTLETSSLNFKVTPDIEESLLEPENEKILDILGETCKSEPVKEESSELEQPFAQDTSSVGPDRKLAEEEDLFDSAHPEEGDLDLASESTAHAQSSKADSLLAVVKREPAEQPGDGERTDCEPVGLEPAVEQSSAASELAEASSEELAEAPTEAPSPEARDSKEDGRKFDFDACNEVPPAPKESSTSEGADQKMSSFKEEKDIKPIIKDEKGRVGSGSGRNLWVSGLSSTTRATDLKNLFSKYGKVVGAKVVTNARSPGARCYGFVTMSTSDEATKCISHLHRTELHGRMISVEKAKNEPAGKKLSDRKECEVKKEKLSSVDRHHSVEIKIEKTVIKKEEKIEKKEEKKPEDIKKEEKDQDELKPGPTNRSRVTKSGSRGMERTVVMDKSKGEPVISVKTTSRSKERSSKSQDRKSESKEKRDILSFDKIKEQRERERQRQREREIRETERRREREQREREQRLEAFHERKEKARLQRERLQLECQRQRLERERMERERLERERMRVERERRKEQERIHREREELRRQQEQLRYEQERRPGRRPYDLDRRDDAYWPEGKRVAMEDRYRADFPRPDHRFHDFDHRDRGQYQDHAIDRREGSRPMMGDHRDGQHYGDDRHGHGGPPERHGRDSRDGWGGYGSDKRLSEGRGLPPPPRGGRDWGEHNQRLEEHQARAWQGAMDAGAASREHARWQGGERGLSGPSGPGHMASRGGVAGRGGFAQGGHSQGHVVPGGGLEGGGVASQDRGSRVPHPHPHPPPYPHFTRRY
inactive: erlotinib 0.015 | [1] -0.135 | [2] -0.294 | [3] 0.071 | [4] -0.148 | [5] 0.049 | [6] 0.014 | [7] -0.015 | [8] -0.037 | [9] -0.041 | IRAK-1-4 Inhibitor I -0.065 | ibrutinib -0.012 | [10] 0.026 | ralimetinib 0.037 | [11] 0.165 | [12] 0.042 | [13] 0.049 | pinometostat 0.05 | [14] 0.018 | [15] -0.074

SELENOH (UniProt Q8IZQ5)
Chain of UniProt Q8IZQ5 (Q8IZQ5 whole entry, looked up): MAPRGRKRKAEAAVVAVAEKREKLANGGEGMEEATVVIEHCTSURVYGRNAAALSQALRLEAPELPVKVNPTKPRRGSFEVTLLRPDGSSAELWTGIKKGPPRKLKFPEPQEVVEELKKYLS
active: [4] -0.297
inactive: erlotinib 0.032 | [1] 0.013 | [2] -0.013 | [3] -0.003 | [5] -0.002 | [6] 0.034 | [7] 0.003 | [8] -0.052 | [9] 0.032 | IRAK-1-4 Inhibitor I -0.018 | ibrutinib -0.039 | [10] 0.13 | ralimetinib 0.086 | [11] -0.017 | [12] 0.059 | [13] -0.012 | pinometostat -0.012 | [14] -0.052 | [15] 0.057

RPS5 (UniProt P46782)
inactive: erlotinib -0.149 | [1] -0.087 | [2] -0.193 | [3] 0.038 | [4] -0.047 | [5] -0.045 | [6] -0.003 | [7] 0.008 | [8] 0.022 | [9] -0.125 | IRAK-1-4 Inhibitor I -0.137 | ibrutinib 0.045 | [10] 0.083 | ralimetinib 0.103 | [11] 0 | [12] -0.015 | [13] -0.019 | pinometostat 0.091 | [14] 0.034
active: [15] -0.551

RNF167 (UniProt Q9H6Y7)
inactive: erlotinib -0.133 | [1] -0.073 | [2] -0.069 | [3] 0.052 | [4] 0.025 | [5] 0.025 | [6] -0.004 | [7] -0.07 | [8] -0.018 | [9] -0.009 | IRAK-1-4 Inhibitor I -0.001 | ibrutinib 0.015 | [10] 0.039 | ralimetinib -0.018 | [11] -0.025 | [12] -0.047 | [13] -0.009 | pinometostat 0.015 | [14] 0.064 | [15] 0
